CYP2C19 act: activators of human cytochrome P450 2C19; P33261; recombinant CYP2C19, luciferin-H EGE luminescence; active compounds read high; 0 = fully inhibited enzyme, 1 = untreated enzyme; activation factor at 5 µM; 96,000 tested, under 10 active; AID 1025;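 active means activation factor of at least 2 at 5 µM in the primary screen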;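 further: 0 = wells with 2.5 mM tranylcypromine and 1 = vehicle-only wells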
CYP2C19 inh: inhibitors of human CYP2C19; CYP2C19 Supersomes, luciferin-H EGE luminescence, 30 min; inhibition, % at 5 µM; 96,000 tested, 21% active; AID 778;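 active means CYP2C19 inhibition above a set limit at 5 µM in the primary screen, cut at about 50% in these data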;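 further: plate controls were negative control wells for no effect and 2.5 mM tranylcypromine positive control for full effect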
CD11b adhes inh: inhibitors of human CD11b/CD18 binding to fibrinogen; P05107+P11215; K562 CD11b/CD18 adhesion to fibrinogen, ATPlite luminescence; Mn2+ added to activate the integrin; inhibition, % at 10 µM; 93,000 tested, 0.54% active; AID 1497;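 active means primary inhibition of 50% or more at 10 µM, then 40% or more on retest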
Target sequence (P05107 whole entry, looked up, other chains not shown): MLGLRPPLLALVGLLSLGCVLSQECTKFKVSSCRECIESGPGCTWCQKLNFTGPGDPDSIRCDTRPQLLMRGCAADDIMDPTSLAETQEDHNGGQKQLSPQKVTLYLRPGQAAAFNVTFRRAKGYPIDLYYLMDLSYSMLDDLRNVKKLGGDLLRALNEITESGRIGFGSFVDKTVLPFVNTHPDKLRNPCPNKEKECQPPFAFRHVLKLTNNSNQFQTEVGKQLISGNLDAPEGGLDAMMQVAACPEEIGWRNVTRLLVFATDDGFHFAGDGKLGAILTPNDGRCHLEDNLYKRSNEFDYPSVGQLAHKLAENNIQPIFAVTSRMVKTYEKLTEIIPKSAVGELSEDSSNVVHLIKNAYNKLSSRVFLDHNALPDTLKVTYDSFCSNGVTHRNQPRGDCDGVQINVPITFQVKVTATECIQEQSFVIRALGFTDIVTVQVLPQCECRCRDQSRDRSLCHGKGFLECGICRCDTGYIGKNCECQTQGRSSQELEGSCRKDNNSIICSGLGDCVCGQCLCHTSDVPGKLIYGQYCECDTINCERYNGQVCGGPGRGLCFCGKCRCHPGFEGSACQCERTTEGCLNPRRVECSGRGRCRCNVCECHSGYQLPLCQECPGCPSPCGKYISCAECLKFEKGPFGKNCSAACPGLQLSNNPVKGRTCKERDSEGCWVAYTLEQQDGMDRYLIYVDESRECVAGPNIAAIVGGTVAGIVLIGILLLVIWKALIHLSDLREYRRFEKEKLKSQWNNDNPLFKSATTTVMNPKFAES
CD11b adhes enh: increases human CD11b/CD18 adhesion to fibrinogen. 93,000 tested, 0.07% active. activation, % at 10 µM. K562 CD11b/CD18 adhesion to fibrinogen, ATPlite luminescence;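 active means 10 µM primary screen giving 50% or more activity, confirmed by 40% or more on retest at that dose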
CYP2C9 act: activators of human CYP2C9 | AID 1024 | activation factor at 5 µM | 96,000 tested, 1.4% active | recombinant CYP2C9, luciferin-H conversion, luminescence; active compounds read high; factor 1 = untreated enzyme, 0 = blocked | P11712;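 active means activation factor of 2 or more for CYP2C9 at a 5 µM dose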;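 further: 0 = sulfaphenazole-blocked wells and 1 = vehicle-only wells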
CYP2C9 inh: blocks human cytochrome P450 2C9; inhibition, % at 5 µM; P11712; AID 777; 96,000 tested, 20% active; CYP2C9 Supersomes, luciferin-H conversion, luminescence;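 active means blocking of liver enzyme CYP2C9 beyond about 50% at 5 µM, limit read from the data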
* marks the source's active call; other numbers are inactive results; . = no result given. A selection follows.

SMILES | CYP2C19 act | CYP2C19 inh | CD11b adhes inh | CD11b adhes enh | CYP2C9 act | CYP2C9 inh
CC(C)(C)c1ccc(C(=O)C=[N+]=[N-])cc1 | 1.2 | -23 | -24 | 1 | 1.2 | -22
O=C(Nc1ccc(CN2CCCCC2)cc1)c1cccc(Br)c1 | . | . | 1 | 2 | . | .
OC(CNc1ccccc1)COc1ccc(OCC(O)CNc2ccccc2)cc1 (centres undefined) | 0.9 | 13 | -16 | 2 | 0.3 | 67*
O=c1cc(Cl)c(-c2ccccc2)n[nH]1 | 1.2 | -16 | -1 | -3 | 1.1 | -14
CC(CCc1ccco1)NC(=O)Cn1nc(Cc2ccncc2)c2ccccc2c1=O (centres undefined) | 0.2 | 84* | -4 | -6 | 0.1 | 86*
c1ccc2[nH]c(CSc3ncnc4c3oc3ccccc34)nc2c1 | 0.3 | 69* | . | . | 0 | 97*
c1ccc(-c2nn3nnnc3c3ccccc23)cc1 | 0.5 | 52* | -11 | 1 | 1.2 | -18
CCOC(=O)CN(C(=O)CSc1nnc(-c2ccc(OC)c(OC)c2)o1)c1ccc(F)cc1 | 0.9 | 13 | 35 | 0 | 0.6 | 38
O=C(c1ccncc1)N1CCN(c2cccc(C(F)(F)F)c2)CC1 | 0 | 100* | -34 | 3 | 0.1 | 92*
COc1ccccc1-n1cnc2cc(NCc3cccs3)ccc21 | 0.3 | 70* | 6 | 2 | 1.7 | -70
CCc1c(O)nc(SCC(=O)Nc2ccccc2OC)[nH]c1=O | 0.7 | 28 | -5 | -3 | 0.6 | 38
CCOc1ccc(NC(=O)CCSc2ccc(C)cc2)cc1 | . | . | -17 | 3 | . | .
Cc1cc(Cl)c2c(c1)[C@]1(C(=O)N2)[C@@H]2C(=O)N(Cc3ccccc3)C(=O)[C@@H]2[C@@H]2CCCN21 | 0.8 | 18 | -12 | 4 | 0.9 | 12
COc1cccc(-c2noc(C3CCCN(C(=O)Cc4ccccc4)C3)n2)c1 (centres undefined) | 0.7 | 30 | 1 | 0 | 0.6 | 41
N#Cc1ccccc1OCC(=O)NC(N)=O | 1.1 | -12 | -1 | -2 | 1.5 | -50
O=C(CC1NCCNC1=O)Nc1ccc2c(c1)OCO2 (centres undefined) | 0.9 | 6 | -9 | -2 | 0.8 | 22
CC(C)(C)n1ncc2c(=O)n(Cc3c(F)cccc3Cl)cnc21 | 0.1 | 87* | 5 | 0 | 0.7 | 32
CC1CCc2cc(F)ccc2N1C(=O)CSc1nnc2c(n1)[nH]c1ccc(F)cc12 (centres undefined) | 0.2 | 77* | . | . | 0.4 | 57*
CCN(CC)C(=O)c1cn(CC)c(=O)c2cc(OC)c(OC)cc12 | 1.2 | -23 | 4 | -2 | 1.1 | -13
Cn1ccnc1SCC(=O)Nc1cc(C(F)(F)F)ccc1N1CCOCC1 | 0.7 | 31 | -5 | -1 | 0.8 | 22
O=C(COC(=O)COc1ccc(Cl)cc1)NCc1cccs1 | . | . | 1 | 3 | . | .
O=c1cc(O)nc2n1CCCS2 | 1.1 | -8 | -10 | 2 | 1 | -5
O=C(N/N=C/c1ccco1)C1COc2ccccc2O1 (centres undefined) | . | . | 2 | 1 | . | .
CCn1c(SCC(=O)NCc2cccs2)nnc1-c1cccs1 | 0.6 | 36 | 1 | -2 | 0.9 | 9
O=C(c1sc2ccccc2c1Cl)N1CCN(c2ccc(F)cc2)CC1 | 0.2 | 82* | . | . | 2.3* | -126
CCC1/C(=N\O)CC(c2ccco2)NC1c1ccco1 (centres undefined) | 1 | 4 | . | . | 1 | -5
O=C(Cn1cnc2c(cnn2-c2ccccc2)c1=O)N1CCCc2ccccc21 | 1 | -3 | 5 | 0 | 1.1 | -5
